PubChem BioAssay (Tox21)
Records with an inconclusive call do not appear. The source made the active and inactive calls. Unless noted, calls come from the whole dose curve; as a rule, active = well fitted curve in the direction sought with a large enough effect in the repeat runs; inconclusive = weak or mixed curves; inactive = no such curve, though single readings can be large; an effect the other way counts as inactive or inconclusive.

Experiments:
[1] = qHTS assay to identify small molecule antagonists of the estrogen receptor beta (ER-beta) signaling pathway - cell viability counter screen (AID 1259382);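 note: HEK293T cells carrying ER-beta-UAS-bla reporter stimulated with estradiol; series mostly up to about 92 µM; nearly all actives have a fitted effect of over 55% in size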
Method in brief: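 Cytotoxicity counter screen multiplexed with the beta-lactamase antagonist assay: GripTite HEK293T ER-beta-bla cells were treated 16 hr with test chemicals in the presence of 1nM 17-beta-estradiol, and viability was measured by CellTiter-Glo.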

[2] = qHTS assay to identify small molecule agonists or antagonists of the thyroid stimulating hormone receptor (TSHR) signaling pathway - wild type cell line counter screen (AID 1259384; calls by dose curve)
Method in brief: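 Wild-type Hek293 cells, 800/well, 18 h at 37C, then compound with Ro20-1724 for 30 min RT. cAMP by HTRF (cAMP-d2/anti-cAMP cryptate), 1 h RT, fluorescence read. 15 concentrations, triplicates.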

[3] = biological target: Thyrotropin receptor (Homo sapiens) (UniProt P16473); assay: qHTS assay to identify small molecule antagonists of the thyroid stimulating hormone receptor (TSHR) signaling pathway (AID 1259385; calls by dose curve; note: nearly all actives have a fitted effect of over 20% in size)
Thyrotropin receptor (Homo sapiens), sequence (P16473 whole entry, looked up): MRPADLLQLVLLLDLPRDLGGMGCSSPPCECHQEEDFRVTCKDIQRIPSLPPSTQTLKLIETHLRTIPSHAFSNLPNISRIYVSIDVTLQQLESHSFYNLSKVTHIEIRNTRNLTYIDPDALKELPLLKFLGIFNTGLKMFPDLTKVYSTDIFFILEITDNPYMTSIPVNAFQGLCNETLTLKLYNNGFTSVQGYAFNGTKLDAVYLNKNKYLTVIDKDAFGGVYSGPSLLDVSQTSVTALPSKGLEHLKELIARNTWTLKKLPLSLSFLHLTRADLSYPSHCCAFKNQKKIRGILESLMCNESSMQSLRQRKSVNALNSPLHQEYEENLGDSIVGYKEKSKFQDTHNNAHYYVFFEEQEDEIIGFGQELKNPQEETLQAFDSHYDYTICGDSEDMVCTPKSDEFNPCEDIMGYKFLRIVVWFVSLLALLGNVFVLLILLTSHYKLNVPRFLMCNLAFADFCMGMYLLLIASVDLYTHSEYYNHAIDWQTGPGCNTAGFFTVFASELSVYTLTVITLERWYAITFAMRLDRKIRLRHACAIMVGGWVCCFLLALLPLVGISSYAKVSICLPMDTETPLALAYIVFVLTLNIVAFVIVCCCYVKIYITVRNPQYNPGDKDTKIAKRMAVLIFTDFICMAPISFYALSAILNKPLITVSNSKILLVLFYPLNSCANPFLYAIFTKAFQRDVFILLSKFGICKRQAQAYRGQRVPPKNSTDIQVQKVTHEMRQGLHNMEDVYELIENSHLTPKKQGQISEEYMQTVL
Method in brief: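 TSHR-HEK293 cells (800/well) plated 18 h, then compounds with Ro20-1724 and TSH at 1.5 ng/mL final, 30 min at room temperature. cAMP quantified by HTRF (cAMP-d2/anti-cAMP-cryptate, 1 h); 15 concentrations in triplicate.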

[4] = qHTS assay to identify small molecule agonists of the estrogen receptor alpha (ER-alpha) signaling pathway in the presence of an antagonist - cell viability counter screen (AID 1259386);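 note: series mostly up to about 92 µM; cells exposed to compounds for 22 h at 37 °C before the viability read; nearly all actives have a fitted effect of over 30% in size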
Method in brief: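 Cytotoxicity was measured in parallel with the ERE-luciferase agonist screen, in the same wells. The cells were VM7Luc4E2, which endogenously express ER-alpha, and treatment was with compounds plus 10.0nM ICI-182,780 for 22hr.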

[5] = biological target: Progesterone receptor (Homo sapiens) (UniProt P06401); assay: qHTS assay to identify small molecule agonists of the progesterone receptor (PR) signaling pathway (AID 1346784; calls by dose curve; note: nearly all actives have a fitted effect of over 30% in size)
Progesterone receptor (Homo sapiens), sequence (P06401 whole entry, looked up): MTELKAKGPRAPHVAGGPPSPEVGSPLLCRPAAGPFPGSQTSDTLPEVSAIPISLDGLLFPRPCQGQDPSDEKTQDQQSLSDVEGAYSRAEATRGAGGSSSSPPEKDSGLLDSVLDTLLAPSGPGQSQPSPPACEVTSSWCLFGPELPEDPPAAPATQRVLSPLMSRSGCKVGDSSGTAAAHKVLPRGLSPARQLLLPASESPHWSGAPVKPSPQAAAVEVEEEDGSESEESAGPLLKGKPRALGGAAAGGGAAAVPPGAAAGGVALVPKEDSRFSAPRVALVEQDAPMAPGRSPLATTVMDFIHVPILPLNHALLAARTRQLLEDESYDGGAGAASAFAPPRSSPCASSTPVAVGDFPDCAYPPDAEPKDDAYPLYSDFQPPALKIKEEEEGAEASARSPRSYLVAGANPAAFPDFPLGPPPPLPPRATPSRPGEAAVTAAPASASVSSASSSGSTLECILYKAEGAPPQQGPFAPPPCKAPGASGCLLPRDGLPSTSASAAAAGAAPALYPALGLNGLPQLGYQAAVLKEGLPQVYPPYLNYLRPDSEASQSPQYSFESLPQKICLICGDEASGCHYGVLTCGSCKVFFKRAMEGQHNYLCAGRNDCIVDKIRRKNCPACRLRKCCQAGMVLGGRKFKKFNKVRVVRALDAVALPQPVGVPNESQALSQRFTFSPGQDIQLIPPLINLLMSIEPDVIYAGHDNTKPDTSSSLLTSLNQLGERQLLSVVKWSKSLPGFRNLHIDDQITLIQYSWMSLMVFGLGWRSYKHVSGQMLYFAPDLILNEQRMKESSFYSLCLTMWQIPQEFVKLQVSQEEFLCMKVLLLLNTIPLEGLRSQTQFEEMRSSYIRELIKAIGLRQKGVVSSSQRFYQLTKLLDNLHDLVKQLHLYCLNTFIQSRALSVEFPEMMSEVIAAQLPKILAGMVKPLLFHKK
Method in brief: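 Compounds were tested for PR agonism in HEK 293T cells bearing a beta-lactamase gene under UAS control. Treatment lasted 16 hr at 37C; signal came from fluorescence of a FRET substrate.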

[6] = biological target: Progesterone receptor (Homo sapiens) (UniProt P06401); assay: qHTS assay to identify small molecule antagonists of the progesterone receptor (PR) signaling pathway (AID 1346795; active = well fitted inhibition curve with a large enough effect in the signal ratio in the repeat runs, not every such curve was filed as active; the % refers to the signal ratio)
Method in brief: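 In HEK293T cells bearing the PR-UAS-bla reporter, compound effects on promegestone-driven (1 nM) beta-lactamase expression are assessed after 16 hr using a fluorescent FRET substrate incubated 2 hr at room temperature.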

[7] = qHTS assay to identify small molecule agonists of the progesterone receptor (PR) signaling pathway - cell viability counter screen (AID 1346799; calls by dose curve; note: nearly all actives have a fitted effect of over 45% in size)
Method in brief: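 Here, 3,000 PR-UAS-bla HEK293T cells per well were treated with compounds for 16 hr after a 6 hr preincubation at 37C and 5% CO2; cell viability is the CellTiter-Glo luminescence signal.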

[8] = qHTS assay to identify small molecule antagonists of the TGF-beta/Smad signaling pathway - cell viability counter screen (AID 1346824); note: nearly all actives have a fitted effect of over 50% in size
Method in brief: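 SBE-bla HEK 293T cells, incubated overnight, then compound plus 0.25 ng/mL TGF-beta1 (stock added) for 5 hr at 37 C. Viability was read in the same wells by CellTiter-Glo luminescence after 30 min at room temperature.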

[9] = qHTS assay to identify small molecule agonists of the TGF-beta/Smad signaling pathway (AID 1346859; active = well fitted activation curve with a large enough effect in the signal ratio in the repeat runs, not every such curve was filed as active; the % refers to the signal ratio; note: series mostly up to about 77 µM)
Method in brief: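 Each well held 4,000 SBE-bla HEK 293T cells incubated overnight before compound addition; 5 hr later the cleavable FRET substrate went on for 2 hr at room temperature, and fluorescence was read at two emissions.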

[10] = biological target: Thyrotropin-releasing hormone receptor (Homo sapiens) (UniProt P34981); assay: qHTS assay to identify small molecule antagonists of the thyrotropin-releasing hormone receptor (TRHR) signaling pathway (AID 1346877; active = well fitted inhibition curve with a large enough effect in the repeat runs, not every such curve was filed as active; note: series mostly up to about 51 µM)
Thyrotropin-releasing hormone receptor (Homo sapiens), sequence (P34981 whole entry, looked up): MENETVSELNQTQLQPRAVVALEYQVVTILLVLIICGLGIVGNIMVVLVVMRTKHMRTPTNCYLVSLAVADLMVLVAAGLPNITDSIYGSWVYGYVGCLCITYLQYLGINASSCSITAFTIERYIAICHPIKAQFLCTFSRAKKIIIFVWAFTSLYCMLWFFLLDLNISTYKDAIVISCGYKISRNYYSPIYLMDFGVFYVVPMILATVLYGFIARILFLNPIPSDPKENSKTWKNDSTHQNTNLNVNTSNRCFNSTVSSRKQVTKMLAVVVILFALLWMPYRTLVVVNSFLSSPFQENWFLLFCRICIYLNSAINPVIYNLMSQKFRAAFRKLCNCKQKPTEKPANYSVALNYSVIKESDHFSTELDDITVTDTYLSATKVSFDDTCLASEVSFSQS
Method in brief: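 Antagonism is measured as suppression of the calcium response to 1 nM TRH in TRHR-HEK293 cells that have been dye-loaded for 2 h at 37 °C after overnight plating. Each compound is tested at 15 concentrations in triplicate.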

[11] = biological target: Thyrotropin-releasing hormone receptor (Homo sapiens) (UniProt P34981); assay: qHTS assay to identify small molecule agonists of the thyrotropin-releasing hormone receptor (TRHR) signaling pathway (AID 1346891; calls by dose curve; note: series mostly up to about 58 µM)
Method in brief: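 Screening of agonists relied on calcium signalling in HEK293 cells expressing human TRHR: dye loading 2 h at 37 °C preceded compound addition and a 3-min fluorescence time course.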

[12] = Human pregnane X receptor (PXR) small molecule agonists, qHTS cell viability counter screen (AID 1346977); note: nearly all actives have a fitted effect of over 50% in size
Method in brief: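 Tox21 qHTS format; PXR-Luc HepG2, 2,000/well, charcoal-stripped FBS 5%. Cpd exposure 24hr. Read: CellTiter-Fluor fluorescence, multiplexed with luciferase.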

[13] = Caspase-3/7 induction in HepG2 cells by small molecules, qHTS assay (AID 1346978); note: nearly all actives have a fitted effect of over 15% in size
Method in brief: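 Wild-type HepG2 cells, 2,000/well, settled 5 hr at 37 C and 5% CO2, then compound-treated for 17 hr; caspase-3/7 activity read by luminescent Caspase-Glo 3/7 after 30 min at room temperature.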

[14] = Caspase-3/7 induction in CHO-K1 cells by small molecules, qHTS cell viability counter screen (AID 1346979); note: nearly all actives have a fitted effect of over 35% in size
Method in brief: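 CellTiter-Fluor viability check, qHTS format: wild-type CHO-K1, 16hr compound treatment, 1hr reagent incubation, fluorescence read.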

[15] = Caspase-3/7 induction in CHO-K1 cells by small molecules, qHTS assay (AID 1346980); note: nearly all actives have a fitted effect of over 15% in size
Method in brief: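 Wild-type CHO-K1 cells exposed to compounds for 17hr at 37 C, 5% CO2. Caspase-3/7 activity then measured by Caspase-Glo 3/7 luminescence after 30min at room temperature.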

[16] = Caspase-3/7 induction in HepG2 cells by small molecules, qHTS cell viability counter screen (AID 1346981); note: series mostly up to about 92 µM; nearly all actives have a fitted effect of over 30% in size
Method in brief: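 Cell viability is measured as a cytotoxicity counter screen alongside the Caspase-Glo 3/7 readout in identical wells. Wild-type HepG2 cells are treated with test compounds for 16 hr at 37 C before CellTiter-Fluor addition and a 1-hr incubation.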

[17] = biological target: Nuclear receptor subfamily 1 group I member 2 (Homo sapiens) (UniProt O75469); assay: Human pregnane X receptor (PXR) small molecule agonists, qHTS assay (AID 1346982); note: nearly all actives have a fitted effect of over 35% in size
Nuclear receptor subfamily 1 group I member 2 (Homo sapiens), sequence (O75469 whole entry, looked up): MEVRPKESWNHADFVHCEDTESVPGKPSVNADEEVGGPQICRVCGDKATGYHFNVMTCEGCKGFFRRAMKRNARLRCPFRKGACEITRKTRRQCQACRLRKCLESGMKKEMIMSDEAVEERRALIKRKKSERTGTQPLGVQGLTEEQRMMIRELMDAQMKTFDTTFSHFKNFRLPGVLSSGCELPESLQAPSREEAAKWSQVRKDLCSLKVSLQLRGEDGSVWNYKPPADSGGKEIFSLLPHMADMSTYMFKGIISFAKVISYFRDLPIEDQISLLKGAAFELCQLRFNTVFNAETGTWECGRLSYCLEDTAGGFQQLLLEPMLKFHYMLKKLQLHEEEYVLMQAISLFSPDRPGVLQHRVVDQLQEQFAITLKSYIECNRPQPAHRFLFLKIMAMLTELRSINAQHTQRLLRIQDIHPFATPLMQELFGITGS
Method in brief: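 Cells: HepG2 stably carrying PXR-Luc. Medium held 5% charcoal-stripped FBS. Compounds in DMSO added after 5 hr plating, incubated 24 hr, then luminescence quantified with ONE-Glo.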

[18] = qHTS assay to identify small molecule antagonists of the progesterone receptor (PR) signaling pathway - cell viability counter screen (AID 1346798); note: series mostly up to about 92 µM; nearly all actives have a fitted effect of over 50% in size
Method in brief: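 Following a 4 hr attachment, PR-UAS-bla HEK293T cells in charcoal-stripped FBS medium were exposed to compounds with R5020 for 16 hr; CellTiter-Glo was added and luminescence read after 30 min at room temperature.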

[19] = qHTS assay to identify small molecule agonists of the TGF-beta/Smad signaling pathway - cell viability counter screen (AID 1346829); note: top concentration of the series differs between compounds; nearly all actives have a fitted effect of over 45% in size
Method in brief: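 Here the cytotoxicity of library compounds is measured in SBE-bla HEK 293T cells treated for 5 hr, using CellTiter-Glo added to wells already read for the beta-lactamase reporter.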
% is set by controls: 0 for no effect and ±100 for the full control effect.

CC(C)(C)C(=O)CCc1ccc(Cl)cc1
inactive: outcome [1] | outcome [2] | outcome [3] | outcome [4] | Potency [5] | Potency [6] | Potency [7] | outcome [8] | outcome [9] | outcome [10] | Potency [11] | outcome [12] | outcome [13] | Potency [14] | outcome [15] | outcome [16] | Potency [17]

CC(C)(Sc1cc(C(C)(C)C)c(O)c(C(C)(C)C)c1)Sc1cc(C(C)(C)C)c(O)c(C(C)(C)C)c1
inactive: outcome [1] | outcome [2] | outcome [3] | Potency [5] | Potency [6] | outcome [18] | outcome [8] | outcome [19] | outcome [9] | outcome [10] | Potency [11] | outcome [12] | outcome [13] | Potency [14] | outcome [15] | outcome [16]

CCc1ncc(C)[nH]1
inactive: outcome [1] | outcome [3] | outcome [4] | Potency [5] | Potency [6] | outcome [18] | Potency [7] | outcome [8] | outcome [19] | outcome [9] | outcome [10] | Potency [11] | outcome [12] | outcome [13] | Potency [14] | outcome [15] | outcome [16]

CCC(C)SSC(C)CC (stereo not drawn)
inactive: outcome [1] | outcome [2] | outcome [3] | outcome [4] | Potency [5] | Potency [6] | outcome [18] | outcome [8] | outcome [9] | outcome [10] | Potency [11] | outcome [12] | outcome [13] | Potency [14] | outcome [15] | outcome [16] | Potency [17]

Cc1ccc(O)c(C(=O)c2ccccc2)c1
inactive: outcome [1] | outcome [2] | outcome [4] | Potency [5] | Potency [6] | outcome [18] | Potency [7] | outcome [8] | outcome [19] | outcome [9] | outcome [10] | Potency [11] | outcome [12] | outcome [13] | Potency [14] | outcome [15] | outcome [16]

CCN(CC)CC(=O)Oc1ccc(NC(C)=O)cc1
inactive: outcome [1] | outcome [2] | outcome [3] | outcome [4] | Potency [5] | Potency [6] | outcome [8] | outcome [19] | outcome [9] | outcome [10] | Potency [11] | outcome [12] | outcome [13] | Potency [14] | outcome [15] | outcome [16] | Potency [17]

Cc1ccc(S(=O)(=O)NC(=O)NN2CC3CCCC3C2)cc1 (stereo not drawn)
inactive: outcome [1] | outcome [2] | outcome [3] | outcome [4] | Potency [5] | Potency [6] | Potency [7] | outcome [8] | outcome [9] | outcome [10] | Potency [11] | outcome [12] | outcome [13] | Potency [14] | outcome [15] | outcome [16] | Potency [17]

CCCCCC(CC)OC(=O)CCCOc1ccc(Cl)cc1Cl (stereo not drawn)
inactive: outcome [1] | outcome [2] | outcome [3] | Potency [5] | Potency [6] | outcome [18] | Potency [7] | outcome [8] | outcome [19] | outcome [9] | outcome [10] | Potency [11] | outcome [12] | outcome [13] | Potency [14] | outcome [15] | Potency [17]

O=C(CCBr)N1CCN(C(=O)CCBr)CC1
inactive: outcome [1] | outcome [2] | outcome [3] | outcome [4] | Potency [5] | Potency [7] | outcome [8] | outcome [19] | outcome [9] | outcome [10] | outcome [12] | outcome [13] | Potency [14] | outcome [15] | outcome [16] | Potency [17]

CC(C)OC(=O)C(C(=O)OC(C)C)=C1SC=CS1
inactive: outcome [1] | outcome [2] | outcome [3] | outcome [4] | Potency [5] | outcome [8] | outcome [19] | outcome [9] | outcome [10] | Potency [11] | outcome [12] | outcome [13] | Potency [14] | outcome [15] | outcome [16]

CSC(=O)c1cccc2nnsc12
inactive: outcome [1] | outcome [2] | outcome [3] | outcome [4] | Potency [5] | outcome [18] | outcome [8] | outcome [9] | outcome [10] | Potency [11] | outcome [12] | outcome [13] | Potency [14] | outcome [15] | outcome [16] | Potency [17]

N=C(N)N1CCc2ccccc2C1
inactive: activity change, negative = cytotoxicity [1] 8.18% [at 8.39 µM] | cAMP activity change [2] 4.39% [at 8.39 µM] | activity change, negative = inhibition [3] 0.0098% [at 8.39 µM] | activity change, negative = inhibition [6] 5.13% [at 8.39 µM] | activity change, negative = cytotoxicity [18] 3.01% [at 8.39 µM] | activity change, negative = cytotoxicity [7] 0.346% [at 8.39 µM] | viability change, negative = cytotoxic [8] -7.19% [at 6.97 µM] | activity change, negative = cytotoxicity [19] -4.14% [at 6.97 µM] | activation [9] -1.64% [at 6.97 µM] | activity, negative = inhibition [10] 4% [at 4.65 µM] | activation [11] 0.0364% [at 5.23 µM] | activity change, negative = cytotoxicity [12] 4.15% [at 8.39 µM] | caspase activation [13] -1.31% [at 8.39 µM] | caspase-3/7 activation [15] -0.384% [at 8.39 µM] | activity change, negative = cytotoxicity [16] 3.77% [at 8.39 µM] | activation [17] -6.7% [at 8.39 µM]

O=C[C@@H](O)[C@H](O)[C@H](O)CO
inactive: outcome [1] | outcome [2] | outcome [3] | Potency [5] | Potency [6] | outcome [18] | outcome [8] | outcome [19] | outcome [9] | outcome [10] | Potency [11] | outcome [12] | outcome [13] | Potency [14] | outcome [15] | outcome [16] | Potency [17]

CCCCCC(=O)CC
inactive: outcome [1] | outcome [2] | outcome [3] | outcome [4] | outcome [8] | outcome [19] | outcome [9] | outcome [10] | Potency [11] | outcome [12] | outcome [13] | outcome [15] | outcome [16] | Potency [17]

CCOCCOCCOC(C)=O
inactive: outcome [1] | outcome [2] | outcome [3] | Potency [5] | Potency [6] | outcome [18] | Potency [7] | outcome [8] | outcome [19] | outcome [9] | outcome [12] | outcome [13] | Potency [14] | outcome [15] | outcome [16]

COCc1nnc(-c2ccc[n+]([O-])c2)n1-c1c(Cl)c(Cl)cc2[nH]c(=O)c(=O)[nH]c12
inactive: outcome [1] | outcome [2] | outcome [3] | outcome [4] | Potency [5] | outcome [18] | outcome [8] | outcome [19] | outcome [9] | outcome [12] | outcome [13] | Potency [14] | outcome [15] | outcome [16]
